A structure can be active in one record and inactive in another. The source made the active and inactive calls. Rule for the calls: active = hit-call score of the fitted dose curve at least 0.9, where 1 is the maximum; inactive = score below 0.9.
Legend:
[1] = biological target: Hypoxia-inducible factor 1-alpha (Homo sapiens) (UniProt Q16665); assay: ATG_HIF1a_CIS: Attagene CIS-FACTORIAL HepG2 Assay for human Hypoxia Inducible Factor 1 (HIF1A) (AID 2282951); conditions: HepG2 Attagene cis-factorial HIF1a reporter transcription; actives raise or lower the signal
In short: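 In this multiplexed cell assay, HepG2 cells bearing transfected cis reporters are dosed for 24 h and reporter mRNA is read by RT-PCR plus capillary electrophoresis; signal increases and decreases are both scored against DMSO.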

[2] = biological target: Hepatocyte nuclear factor 6 (Homo sapiens) (UniProt Q9UBC0); assay: ATG_HNF6_CIS: Attagene CIS-FACTORIAL HepG2 Assay for human Hepatocyte Nuclear Factor 6 (HNF6) (AID 2282952); conditions: HepG2 Attagene cis-factorial HNF6 reporter transcription; actives raise or lower the signal
In short: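 Activity values derive from bidirectional fitting against DMSO of reporter mRNA levels, measured by capillary electrophoresis of labelled RT-PCR products from HepG2 cells exposed 24 h.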

[3] = biological target: Heat shock factor protein 1 (Homo sapiens) (UniProt Q00613); assay: ATG_HSE_CIS: Attagene CIS-FACTORIAL HepG2 Assay for human Heat Shock Transcription Factor 1 (HSE) (AID 2282953); conditions: HepG2 HSE cis-reporter, Attagene RNA transcription; actives raise or lower the signal
In short: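 HepG2 cells transfected with cis-promoter reporter units sensing endogenous transcription factor activity; reporter mRNA quantified 24 h post-dose by RT-PCR and capillary electrophoresis of 6-FAM-labelled products. Bidirectional fitting against DMSO.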

[4] = ATG_MRE_CIS: Attagene CIS-FACTORIAL HepG2 Assay for human Metal Responsive Element (MRE) (AID 2282954); conditions: HepG2 MRE cis-reporter transcription, Attagene multiplex; actives raise or lower the signal
In short: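 Readout: capillary electrophoresis of 6-FAM-labelled, HpaI-digested RT-PCR reporter products. System: HepG2 cells carrying transient multiplexed cis reporters, dosed 24 h. Analysis: bidirectional fit, DMSO baseline.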

[5] = biological target: Paired box protein Pax-6 (Homo sapiens) (UniProt P26367); assay: ATG_Pax6_CIS: Attagene CIS-FACTORIAL HepG2 Assay for human Paired Box 6 (PAX6) (AID 2282956); conditions: HepG2 CIS-FACTORIAL PAX6 reporter transcription, RNA readout; actives raise or lower the signal
In short: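 Fluorescent RT-PCR products separated by capillary electrophoresis report PAX6-linked promoter mRNA in HepG2 cells 24 h post-dose. Curves fitted bidirectionally, DMSO as negative control.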

[6] = ATG_PXRE_CIS: Attagene CIS-FACTORIAL HepG2 Assay for human Pregnane X Receptor Element (PXRE) (AID 2282957); conditions: HepG2 Attagene CIS-FACTORIAL PXRE reporter, mRNA; actives raise or lower the signal
In short: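 Fluorescent capillary electrophoresis of amplified reporter cDNA gave the signal, collected 24 h after dosing HepG2 cells that held transfected cis-element reporter constructs.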

[7] = ATG_PPRE_CIS: Attagene CIS-FACTORIAL HepG2 Assay for human Peroxisome Proliferator-activated Response Element (PPRE) (AID 2282958); conditions: HepG2 PPRE cis-element reporter, Attagene transcription factor profiling; actives raise or lower the signal
In short: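 Multiplexed reporter transcription units under cis-regulatory promoters were transfected into HepG2 cells to capture endogenous factor activity. A 24 h incubation preceded RNA isolation and fluorescent RT-PCR fragment analysis.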

[8] = ATG_Sox_CIS: Attagene CIS-FACTORIAL HepG2 Assay for human SRY-box transcription factor (SOX) (AID 2282960); conditions: HepG2 Attagene cis-factorial SOX reporter, mRNA; actives raise or lower the signal
In short: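 After 24 h of chemical treatment, transfected HepG2 reporter cells are lysed for total RNA. Transcript levels come from RT-PCR with labelled primer extension and capillary electrophoresis, analysed bidirectionally versus DMSO.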

[9] = ATG_PBREM_CIS: Attagene CIS-FACTORIAL HepG2 Assay for human Phenobarbital-responsive Enhancer Module (PBREM) (AID 2282955); conditions: HepG2 PBREM cis-reporter, Attagene multiplexed transcription; actives raise or lower the signal
In short: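 After a 24 h incubation with test chemical, transfected HepG2 cells yield total RNA; reporter-specific RT-PCR products are fluorescently labelled, HpaI-digested and resolved by capillary electrophoresis against ROX size standards.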

[10] = ATG_RORE_CIS: Attagene CIS-FACTORIAL HepG2 Assay for human RAR-related Orphan Receptor Element (RORE) (AID 2282959); conditions: HepG2 Attagene cis-factorial RORE reporter, mRNA; actives raise or lower the signal
In short: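 Fluorescence intensity of reporter-specific cDNA fragments, separated by capillary electrophoresis, gives the signal. Source: HepG2 liver cells transiently transfected with cis-element reporters and exposed 24 h; DMSO-normalized bidirectional fit.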

Measured: AC50

Hepatocyte nuclear factor 6 (Homo sapiens), sequence (Q9UBC0 whole entry, looked up): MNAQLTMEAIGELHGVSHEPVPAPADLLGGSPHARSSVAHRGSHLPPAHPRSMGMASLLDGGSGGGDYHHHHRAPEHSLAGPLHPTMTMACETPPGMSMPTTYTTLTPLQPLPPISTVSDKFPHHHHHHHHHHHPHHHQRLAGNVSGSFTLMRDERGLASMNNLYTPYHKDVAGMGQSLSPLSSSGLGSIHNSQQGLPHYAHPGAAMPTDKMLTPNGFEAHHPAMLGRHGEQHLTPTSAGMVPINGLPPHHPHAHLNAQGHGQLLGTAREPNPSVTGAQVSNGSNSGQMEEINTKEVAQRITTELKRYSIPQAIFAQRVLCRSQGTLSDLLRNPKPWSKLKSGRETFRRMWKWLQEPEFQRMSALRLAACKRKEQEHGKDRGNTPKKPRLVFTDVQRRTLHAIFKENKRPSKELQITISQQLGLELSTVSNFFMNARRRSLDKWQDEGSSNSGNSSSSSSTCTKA
Heat shock factor protein 1 (Homo sapiens), sequence (Q00613 whole entry, looked up): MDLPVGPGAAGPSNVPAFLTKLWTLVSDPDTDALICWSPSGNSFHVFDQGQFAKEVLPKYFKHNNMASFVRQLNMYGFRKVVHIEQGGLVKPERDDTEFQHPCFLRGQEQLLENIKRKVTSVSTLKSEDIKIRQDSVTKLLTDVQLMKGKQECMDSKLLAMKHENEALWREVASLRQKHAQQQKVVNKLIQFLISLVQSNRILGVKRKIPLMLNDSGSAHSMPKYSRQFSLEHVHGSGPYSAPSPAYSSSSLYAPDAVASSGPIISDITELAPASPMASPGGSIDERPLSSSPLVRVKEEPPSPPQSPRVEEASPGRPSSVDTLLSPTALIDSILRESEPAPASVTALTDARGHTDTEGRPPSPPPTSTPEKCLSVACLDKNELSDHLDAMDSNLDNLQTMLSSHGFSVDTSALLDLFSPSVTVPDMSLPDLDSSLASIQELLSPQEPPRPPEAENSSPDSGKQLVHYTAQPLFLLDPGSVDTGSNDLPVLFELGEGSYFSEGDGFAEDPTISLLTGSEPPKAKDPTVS
Hypoxia-inducible factor 1-alpha (Homo sapiens), sequence (Q16665 whole entry, looked up): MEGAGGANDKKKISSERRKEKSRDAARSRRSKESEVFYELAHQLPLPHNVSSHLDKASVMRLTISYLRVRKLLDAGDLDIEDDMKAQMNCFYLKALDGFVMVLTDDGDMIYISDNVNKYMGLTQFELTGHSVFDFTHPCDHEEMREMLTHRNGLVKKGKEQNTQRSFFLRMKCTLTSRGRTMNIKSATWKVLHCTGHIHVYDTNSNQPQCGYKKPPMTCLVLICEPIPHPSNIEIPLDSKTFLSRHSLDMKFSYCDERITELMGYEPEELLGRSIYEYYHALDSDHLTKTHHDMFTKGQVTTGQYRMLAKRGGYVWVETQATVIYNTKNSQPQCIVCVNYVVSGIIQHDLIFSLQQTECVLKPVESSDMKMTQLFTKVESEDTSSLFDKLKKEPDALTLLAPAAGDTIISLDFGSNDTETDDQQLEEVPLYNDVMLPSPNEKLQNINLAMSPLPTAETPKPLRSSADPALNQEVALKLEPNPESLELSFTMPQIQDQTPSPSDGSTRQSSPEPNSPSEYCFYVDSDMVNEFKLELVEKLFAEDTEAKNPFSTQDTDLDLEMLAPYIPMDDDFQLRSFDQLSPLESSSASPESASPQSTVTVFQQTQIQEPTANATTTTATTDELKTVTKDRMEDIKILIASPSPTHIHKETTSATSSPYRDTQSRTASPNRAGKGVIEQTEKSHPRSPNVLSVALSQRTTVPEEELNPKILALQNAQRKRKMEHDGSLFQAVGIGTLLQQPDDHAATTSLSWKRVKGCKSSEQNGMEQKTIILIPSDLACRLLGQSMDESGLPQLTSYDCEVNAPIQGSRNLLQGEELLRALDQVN
Paired box protein Pax-6 (Homo sapiens), sequence (P26367 whole entry, looked up): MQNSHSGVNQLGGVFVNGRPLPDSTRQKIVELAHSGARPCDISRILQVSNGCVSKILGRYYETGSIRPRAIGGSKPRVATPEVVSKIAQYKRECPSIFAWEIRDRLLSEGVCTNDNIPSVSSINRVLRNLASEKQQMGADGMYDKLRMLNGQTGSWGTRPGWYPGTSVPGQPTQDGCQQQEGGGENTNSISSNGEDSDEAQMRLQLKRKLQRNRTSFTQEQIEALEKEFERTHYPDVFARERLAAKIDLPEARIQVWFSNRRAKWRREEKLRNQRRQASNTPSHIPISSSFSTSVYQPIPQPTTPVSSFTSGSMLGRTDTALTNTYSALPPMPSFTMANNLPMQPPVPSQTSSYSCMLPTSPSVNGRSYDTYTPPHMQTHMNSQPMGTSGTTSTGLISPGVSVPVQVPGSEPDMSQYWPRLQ

O=S(=O)(c1ccc(Cl)cc1)c1ccc(Cl)cc1
active: [4] 101 µM | [6] 4.46 µM
not listed: [9] | [10]
inactive: all other assays above

CNC(=O)O/N=C/C(C)(C)S(C)=O (stereo not drawn)
active: [3] 154 µM
not listed: [4]
inactive: all other assays above

O=[N+]([O-])c1c(Cl)c(Cl)cc(Cl)c1Cl
active: [6] 18.2 µM
not listed: [9] | [10]
inactive: all other assays above

[O-][Cl+2]([O-])O
active: [6] 69 µM
not listed: [7] | [9] | [10]
inactive: all other assays above

N#CN=C(N)N
not listed: [4]
inactive: all other assays above

COP(=S)(OC)Oc1cc(Cl)c(Cl)cc1Cl
active: [6] 26.7 µM | [7] 26.6 µM
inactive: [1] | [2] | [3] | [9]

COc1cc(OC)nc(NC(=O)NS(=O)(=O)c2ncccc2C(=O)N(C)C)n1
not listed: [4] | [10]
inactive: all other assays above

O=C(O)C(Cl)(Cl)Cl
active: [6] 71.7 µM
inactive: [1] | [2] | [3] | [9] | [5] | [6] | [7] | [10] | [8]

CCCCOCCOC(C)=O
not listed: [9] | [10]
inactive: all other assays above

ClCc1cccnc1
active: [4] 45.9 µM
not listed: [5] | [9] | [10]
inactive: all other assays above

CC1(C)CCC(Cc2ccc(Cl)cc2)C1(O)Cn1cncn1 (stereo not drawn)
inactive: [1] | [2] | [3] | [5] | [7]
active: [9] 24.2 µM | [6] 2.43 µM

C1CCC(NC2CCCCC2)CC1
active: [6] 16.7 µM
not listed: [9]
inactive: all other assays above

Cl/C=C\C[N+]12CN3CN(CN(C3)C1)C2
inactive: [1] | [2] | [4] | [10] | [8]
active: [3] 158 µM | [6] 45.2 µM

COP(=S)(OC)Oc1ccc(S(=O)(=O)N(C)C)cc1
active: [6] 26.8 µM
not listed: [4] | [7]
inactive: all other assays above

CC(C#N)CCC#N (stereo not drawn)
inactive: [1] | [2] | [3] | [4] | [6] | [7]

CC(C)OC(=O)Nc1ccccc1
active: [6] 100 µM
not listed: [5] | [7] | [9]
inactive: all other assays above

CCC[CH2][Sn]([CH2]CCC)([CH2]CCC)[O]C(=O)c1ccccc1
active: [7] 0.0115 µM
not listed: [3] | [9] | [10]
inactive: all other assays above

Clc1ccc(COC(Cn2ccnc2)c2ccc(Cl)cc2Cl)cc1 (stereo not drawn)
inactive: [2] | [3] | [8]
active: [6] 0.697 µM

ClC(Cl)=C(Cl)C(Cl)=C(Cl)Cl
active: [3] 144 µM | [6] 130 µM
inactive: [1] | [2] | [7] | [10]

Cc1cc(Cl)ccc1O[C@H](C)C(=O)O
active: [7] 28.7 µM
not listed: [4] | [8] | [9]
inactive: all other assays above

Source: PubChem BioAssay (EPA / NIEHS)
